Data as given in PubChem BioAssay (Tox21).
Records with an inconclusive call do not appear. Entries that show only a call come without a potency. Some structures have more than one record in an assay (separate samples or runs), and their calls can disagree. Activity calls are given as the source filed them. Calls come from the whole dose curve; as a rule, active = well fitted inhibition curve with a large enough effect in the repeat runs; inconclusive = weak or mixed curves; inactive = no such curve, though single readings can be large or run the other way.

target: Cytochrome P450 2D6 (Homo sapiens) (UniProt P10635); test: Cytochrome P450 Family 2 Subfamily D Member 6 (CYP2D6) small molecule antagonists: luciferase reporter qHTS assay (AID 1671196); details: P450-Glo CYP2D6 enzyme assay, luciferin luminescence, 1 h; series mostly up to 115 µM; note: nearly all actives have a fitted effect of over 50% in size
Description: U.S. Tox21 Program National Center for Advancing Translational Sciences [NCATS] U.S. Environmental Protection Agency [EPA] National Institutes of Environmental Health Sciences [NIEHS] National Toxicology Program [NTP] U.S. Food and Drug Administration [FDA] Tox21 Assay Overview: Cytochrome P450 (CYP) enzymes are membrane-bound hemeproteins that play a key role in metabolism of drugs and xenobiotics. Evaluation of the effect of chemicals on CYP isozymes is useful to minimize the adverse drug reactions and toxicities in drug development process. Tox21 chemicals were tested for their effect on CYP enzyme activities by using P450-Glo (TM) screening systems (Promega Corporation, Madison, WI). These systems provide a luminescent method containing proluciferin substrates and are converted to luciferin products by CYP isozymes. The luciferin products formed are detected with a luciferin detection reagent, and the amount of light produced is proportional to CYP activity. P450-Glo (TM) CYP2D6 screening system (Catalog. No. V9890) was used to detect the compounds that interfere in CYP2D6 activity.
Tox21 Assay Protocol Summary: Two ul of enzyme-substrate mix was dispensed into medium binding white/solid 1536-well plates (Greiner Bio-One North America Inc., Monroe, NC) using a BioRaptr Flying Reagent Dispenser (FRD, Beckman Coulter, Brea, CA). […] The assay plates were incubated at room temperature for 10 min. Then 2 ul of NADPH regeneration solution was added to each well of the assay plates using an FRD and incubated at room temperature for 1 h. The reaction was stopped by adding 4 ul of detection reagent using an FRD and after 20 min incubation at room temperature the luminescence signal was measured using a ViewLux plate reader (Perkin Elmer, Shelton, CT). Data were expressed as relative luminescence units.
Potency is the fitted concentration of half-maximal effect.

Sequence of Cytochrome P450 2D6 (Homo sapiens) (P10635 whole entry, looked up): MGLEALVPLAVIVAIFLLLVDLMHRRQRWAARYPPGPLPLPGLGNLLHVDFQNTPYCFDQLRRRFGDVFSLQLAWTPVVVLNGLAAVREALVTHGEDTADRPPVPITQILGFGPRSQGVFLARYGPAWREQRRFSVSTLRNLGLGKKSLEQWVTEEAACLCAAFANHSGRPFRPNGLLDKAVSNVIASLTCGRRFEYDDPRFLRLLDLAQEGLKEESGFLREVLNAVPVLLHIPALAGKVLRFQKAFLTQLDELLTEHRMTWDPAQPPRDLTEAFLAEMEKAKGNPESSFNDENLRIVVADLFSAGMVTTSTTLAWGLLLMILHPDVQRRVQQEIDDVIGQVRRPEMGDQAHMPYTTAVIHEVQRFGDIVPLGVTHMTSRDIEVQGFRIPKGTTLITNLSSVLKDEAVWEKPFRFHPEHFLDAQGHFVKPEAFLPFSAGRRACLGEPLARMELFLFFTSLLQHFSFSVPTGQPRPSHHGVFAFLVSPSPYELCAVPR

Compound	Potency
Cc1cccc(OP(=O)(Oc2cccc(C)c2)Oc2cccc(C)c2)c1	inactive
Clc1ccc(C(c2ccccc2Cl)C(Cl)(Cl)Cl)cc1 (stereo not given)	inactive
CCCCCCCCCCBr	inactive
ClCc1ccc(Cl)cc1Cl	inactive
Cc1c(Cl)c(=O)oc2cc(OP(=O)(OCCCl)OCCCl)ccc12	3.47 µM (active)
CC(O)C#N (stereo not given)	inactive
c1cc[c]([Sb]([c]2ccccc2)[c]2ccccc2)cc1	inactive
Clc1ccc(C(Cl)(Cl)Cl)c(Cl)c1	31.9 µM (active)
FC(Cl)(Cl)Cl	inactive
CC(=O)O[C@H]1CC[C@@]2(C)C(=CC[C@@H]3[C@@H]2CC[C@]2(C)C(=O)CC[C@@H]32)C1	inactive
COc1ccc([N+](=O)[O-])cc1O	inactive
BrCC(Br)c1ccccc1 (stereo not given)	12.6 µM (active)
CC(Cc1ccc(C(C)(C)C)cc1)CN1C[C@@H](C)O[C@@H](C)C1 (stereo not given in full)	8.94 µM (active)
CN(C)c1ccc(N=Nc2ccccc2)cc1	40 µM (active)
c1ccc2cc3c(cc2c1)-c1cccc2cccc-3c12	inactive
CC(C)(COCC1CO1)COCC1CO1 (stereo not given)	inactive
C=CC(=O)N(C)C	inactive
CCCCCCCCCBr	inactive
CCOCn1c(-c2ccc(Cl)cc2)c(C#N)c(Br)c1C(F)(F)F	35.6 µM (active)
CC1(C)CN=C(NN=C(/C=C/c2ccc(C(F)(F)F)cc2)/C=C/c2ccc(C(F)(F)F)cc2)NC1	11.2 µM (active)

Compound	Potency
ClC1=C(Cl)[C@]2(Cl)[C@H]3[C@H]([C@H]4C=C[C@H]3C4)[C@@]1(Cl)C2(Cl)Cl	inactive
CCCN(CCC)c1c([N+](=O)[O-])cc(S(N)(=O)=O)cc1[N+](=O)[O-]	62.7 µM (active)
C[C@]12Cc3nonc3C[C@@H]1CC[C@@H]1[C@@H]2CC[C@@]2(C)[C@H]1CC[C@]2(C)O	inactive
ClC1=C(Cl)[C@]2(Cl)[C@@H]3[C@@H](Cl)[C@H](Cl)C[C@@H]3[C@@]1(Cl)C2(Cl)Cl	inactive
CC(c1ccc(O)cc1)c1ccc(O)cc1	33.4 µM (active) and inactive
CCCOCC(=Nc1ccc(Cl)cc1C(F)(F)F)n1ccnc1	35.6 µM (active)
CC(C)OS(C)(=O)=O	40.2 µM (active)
N#C/C=C/C#N	74.4 µM (active)
c1ccc2c(c1)OCC(C1=NCCN1)O2 (stereo not given)	13.8 µM (active)
CC(C)[C@H](C(=O)O[C@H](C#N)c1cccc(Oc2ccccc2)c1)c1ccc(Cl)cc1	inactive
CC[C@H](C)[C@H]1O[C@]2(C=C[C@@H]1C)C[C@@H]1C[C@@H](C/C=C(\C)[C@@H](O[C@H]3C[C@H](OC)[C@@H](O[C@H]4C[C@H](OC)[C@@H](O)[C@H](C)O4)[C@H](C)O3)[C@@H](C)/C=C/C=C3\CO[C@@H]4[C@H](O)C(C)=C[C@@H](C(=O)O1)[C@]34O)O2	33.3 µM (active)
ClC1=C(Cl)C2(Cl)C3C(Cl)C=CC3C1(Cl)C2(Cl)Cl (stereo not given)	inactive
COP(=O)(OC)SCn1c(=O)oc2cc(Cl)cnc21	39.9 µM (active)
[Cl][Sb]([Cl])[Cl]	inactive
CC(C)CC(C)N (stereo not given)	inactive
[Hg+2].[I-].[I-]	2 µM (active)
Clc1ccc(C(c2ccc(Cl)cc2)C(Cl)(Cl)Cl)cc1	inactive
N#Cc1ccccc1N	25.2 µM (active)
C=CCC1=C(C)C(OC(=O)C2C(C=C(C)C)C2(C)C)CC1=O (stereo not given)	30 µM (active)
CC1(c2ccc(Oc3ccccc3)cc2)OC(=O)N(Nc2ccccc2)C1=O (stereo not given)	inactive
